# Reference: ChEMBL document CHEMBL3988442, “University of Dundee, Small-Polar-MMV Screening Library” (2021)
# For part of these data: Entries with a potency or affinity are not part of this list.
# Legend:
# Design in all cases: scale not given: direction of the effect not stated beside the values
# [1] = target: Protein translocase subunit SecA (Escherichia coli (strain K12)) (UniProt P10408); assay: Assay to Identify E. coli SecA ATPase Inhibitors; type: functional; conditions: 30 µM
# [2] = target: T1, Ubiquitin-activating enzyme e1, putative (Leishmania donovani (strain BPK282A1)) (UniProt E9BSI1); assay: Leishmania donovani Ubiquitin Activating Enzyme (LdE1); type: functional; conditions: 30 µM
# T1 sequence (whole entry): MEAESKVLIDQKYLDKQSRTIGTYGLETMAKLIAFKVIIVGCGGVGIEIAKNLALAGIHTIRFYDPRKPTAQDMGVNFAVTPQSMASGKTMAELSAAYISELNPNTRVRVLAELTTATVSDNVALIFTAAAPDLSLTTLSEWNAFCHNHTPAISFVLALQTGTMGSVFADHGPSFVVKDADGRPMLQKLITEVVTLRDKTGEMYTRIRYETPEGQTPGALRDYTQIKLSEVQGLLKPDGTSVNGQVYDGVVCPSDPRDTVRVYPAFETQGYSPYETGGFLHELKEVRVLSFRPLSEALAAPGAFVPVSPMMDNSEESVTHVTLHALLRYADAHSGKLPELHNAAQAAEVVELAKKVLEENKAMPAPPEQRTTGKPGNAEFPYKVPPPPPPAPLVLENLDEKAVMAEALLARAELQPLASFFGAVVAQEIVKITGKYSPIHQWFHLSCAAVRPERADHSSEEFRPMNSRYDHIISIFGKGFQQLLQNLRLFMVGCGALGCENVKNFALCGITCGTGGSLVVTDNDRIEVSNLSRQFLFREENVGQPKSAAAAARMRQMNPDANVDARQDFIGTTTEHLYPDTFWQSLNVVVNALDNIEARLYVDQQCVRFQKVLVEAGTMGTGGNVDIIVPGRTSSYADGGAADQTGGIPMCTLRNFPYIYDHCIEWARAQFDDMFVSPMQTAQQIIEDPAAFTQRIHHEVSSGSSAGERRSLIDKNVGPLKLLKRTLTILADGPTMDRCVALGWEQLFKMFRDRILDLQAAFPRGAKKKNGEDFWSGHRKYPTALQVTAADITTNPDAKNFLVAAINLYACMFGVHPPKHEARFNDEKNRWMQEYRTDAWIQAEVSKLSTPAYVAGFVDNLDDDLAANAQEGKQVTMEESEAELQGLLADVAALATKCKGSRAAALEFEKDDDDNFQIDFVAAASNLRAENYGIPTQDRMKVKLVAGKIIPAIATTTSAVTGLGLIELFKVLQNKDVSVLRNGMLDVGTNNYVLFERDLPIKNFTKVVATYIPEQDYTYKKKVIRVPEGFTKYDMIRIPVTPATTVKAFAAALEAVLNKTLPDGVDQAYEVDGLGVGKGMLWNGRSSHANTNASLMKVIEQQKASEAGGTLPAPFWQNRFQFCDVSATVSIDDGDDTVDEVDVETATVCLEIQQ
# [3] = target: AMP-activated protein kinase, AMPK (Homo sapiens) (UniProt P54646+O43741+P54619+Q9UGJ0+Q9Y478+Q13131+Q9UGI9); assay: AMP-dependent Kinase enzyme assay. An in vitro enzyme assay that detects ADP turnover that is directly proportional to AMPK activity. This uses naive AMPK that is activated during the assay with MK-8722; type: functional; conditions: 30 µM
# [4] = target: Sialic acid-binding Ig-like lectin 9 (Homo sapiens) (UniProt Q9Y336); assay: Hs-Siglec9 ALPHAscreen SOP 20170721; conditions: 10 µM
# Chain of Sialic acid-binding Ig-like lectin 9 (Homo sapiens) (Q9Y336 whole entry): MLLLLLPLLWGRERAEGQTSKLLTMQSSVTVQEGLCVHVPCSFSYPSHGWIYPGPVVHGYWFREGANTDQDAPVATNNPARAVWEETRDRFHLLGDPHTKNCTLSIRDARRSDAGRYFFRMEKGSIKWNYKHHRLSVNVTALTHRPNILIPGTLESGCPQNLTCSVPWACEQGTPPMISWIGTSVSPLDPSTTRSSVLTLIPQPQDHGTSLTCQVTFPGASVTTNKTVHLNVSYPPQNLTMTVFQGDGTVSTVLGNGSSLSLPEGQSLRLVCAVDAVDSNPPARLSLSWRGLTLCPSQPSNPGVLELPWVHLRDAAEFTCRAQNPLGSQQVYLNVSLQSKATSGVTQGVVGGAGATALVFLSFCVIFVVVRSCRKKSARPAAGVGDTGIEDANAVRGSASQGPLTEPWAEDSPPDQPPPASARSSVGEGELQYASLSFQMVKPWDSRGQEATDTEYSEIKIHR
# Trypanosoma cruzi = assay: Trypanosoma cruzi phosphomannomutase and mannose-1-phosphate guanylyltransferase assay; type: functional; conditions: 10 µM
# [5] = target: T2, Arginase-2, mitochondrial (Homo sapiens) (UniProt P78540); assay: in vitro enzyme assay to detect the production of urea directly proportional to the activity of Arginase II; type: functional; conditions: 33.3 µM; further: in the data most compounds retested in dose-response had high values
# T2 sequence (whole entry): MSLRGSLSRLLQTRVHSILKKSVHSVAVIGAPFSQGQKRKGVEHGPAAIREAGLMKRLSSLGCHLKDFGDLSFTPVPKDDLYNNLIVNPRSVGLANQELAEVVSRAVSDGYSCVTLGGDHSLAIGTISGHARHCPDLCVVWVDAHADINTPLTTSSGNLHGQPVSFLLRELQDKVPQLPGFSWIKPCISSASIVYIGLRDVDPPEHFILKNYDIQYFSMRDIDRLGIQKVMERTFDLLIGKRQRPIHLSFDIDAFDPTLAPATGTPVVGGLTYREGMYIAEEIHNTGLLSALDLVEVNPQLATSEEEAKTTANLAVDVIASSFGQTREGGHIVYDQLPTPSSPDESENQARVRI
# [6] = target: T3, Proteasome subunit beta (Trypanosoma cruzi) (UniProt O96673); assay: Trypanosoma cruzi proteasome chymotrypsin-like activity (TcProtChymo) assay.; further: in the data most compounds retested in dose-response had high values; type: functional; conditions: 9.37 µM
# T3 sequence (whole entry): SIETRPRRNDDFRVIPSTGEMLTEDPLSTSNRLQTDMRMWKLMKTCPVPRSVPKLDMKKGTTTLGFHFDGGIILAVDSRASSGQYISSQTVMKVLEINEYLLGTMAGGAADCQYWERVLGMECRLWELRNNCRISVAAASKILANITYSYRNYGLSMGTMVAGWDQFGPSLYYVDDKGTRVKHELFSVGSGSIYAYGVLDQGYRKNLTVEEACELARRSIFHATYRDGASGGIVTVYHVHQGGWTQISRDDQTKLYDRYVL
# Homo sapiens = species: Homo sapiens; assay: To identify inhibition of the IFN signalling (Jak-Stat) pathway via expression of an eGFP reporter gene under the control of an IFN-stimulated response element (ISRE) containing MxA promoter.; type: functional; conditions: 30 µM
# [7] = target: T4, Tyrosyl-tRNA synthetase, putative (Trypanosoma cruzi (strain CL Brener)) (UniProt Q4DSP6); assay: Trypanosoma cruzi tyrosyl tRNA synthetase (TcYRS) _High Tyrosine SOP; type: functional; conditions: 30 µM; further: in the data most compounds retested in dose-response had high values
# T4 sequence (whole entry): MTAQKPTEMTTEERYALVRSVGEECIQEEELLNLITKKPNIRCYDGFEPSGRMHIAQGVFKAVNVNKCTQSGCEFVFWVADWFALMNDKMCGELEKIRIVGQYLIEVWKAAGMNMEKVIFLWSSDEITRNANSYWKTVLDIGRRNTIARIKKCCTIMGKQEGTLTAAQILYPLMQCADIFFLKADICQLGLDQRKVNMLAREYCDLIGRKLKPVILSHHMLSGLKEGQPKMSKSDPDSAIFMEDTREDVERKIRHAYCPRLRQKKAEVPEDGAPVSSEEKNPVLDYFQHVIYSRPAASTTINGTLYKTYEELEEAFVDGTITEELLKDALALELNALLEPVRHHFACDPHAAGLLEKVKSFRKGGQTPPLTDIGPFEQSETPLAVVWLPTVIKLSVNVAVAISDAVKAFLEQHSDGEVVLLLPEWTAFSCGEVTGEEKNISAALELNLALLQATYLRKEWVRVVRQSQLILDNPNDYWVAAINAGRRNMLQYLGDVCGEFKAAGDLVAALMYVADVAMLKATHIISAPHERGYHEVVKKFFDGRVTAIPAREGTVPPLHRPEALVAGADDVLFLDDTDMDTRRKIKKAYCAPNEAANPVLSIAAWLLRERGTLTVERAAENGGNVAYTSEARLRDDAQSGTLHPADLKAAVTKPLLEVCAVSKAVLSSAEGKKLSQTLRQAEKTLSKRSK
# [8] = target: T4, Tyrosyl-tRNA synthetase, putative (Trypanosoma cruzi (strain CL Brener)); assay: Trypanosoma cruzi tyrosyl tRNA synthetase (TcYRS) SOP; type: functional; conditions: 30 µM
# [9] = target: Chromo domain-containing protein 1 (Saccharomyces cerevisiae (strain ATCC 204508 / S288c) (Baker's yeast)) (UniProt P32657); assay: ScCHD-1 Enzyme Inhibition Assay; type: functional; conditions: 30 µM; further: in the data most compounds retested in dose-response had high values
# Chain of Chromo domain-containing protein 1 (Saccharomyces cerevisiae (strain ATCC 204508 / S288c) (Baker's yeast)) (P32657 whole entry, the tested form may be a part): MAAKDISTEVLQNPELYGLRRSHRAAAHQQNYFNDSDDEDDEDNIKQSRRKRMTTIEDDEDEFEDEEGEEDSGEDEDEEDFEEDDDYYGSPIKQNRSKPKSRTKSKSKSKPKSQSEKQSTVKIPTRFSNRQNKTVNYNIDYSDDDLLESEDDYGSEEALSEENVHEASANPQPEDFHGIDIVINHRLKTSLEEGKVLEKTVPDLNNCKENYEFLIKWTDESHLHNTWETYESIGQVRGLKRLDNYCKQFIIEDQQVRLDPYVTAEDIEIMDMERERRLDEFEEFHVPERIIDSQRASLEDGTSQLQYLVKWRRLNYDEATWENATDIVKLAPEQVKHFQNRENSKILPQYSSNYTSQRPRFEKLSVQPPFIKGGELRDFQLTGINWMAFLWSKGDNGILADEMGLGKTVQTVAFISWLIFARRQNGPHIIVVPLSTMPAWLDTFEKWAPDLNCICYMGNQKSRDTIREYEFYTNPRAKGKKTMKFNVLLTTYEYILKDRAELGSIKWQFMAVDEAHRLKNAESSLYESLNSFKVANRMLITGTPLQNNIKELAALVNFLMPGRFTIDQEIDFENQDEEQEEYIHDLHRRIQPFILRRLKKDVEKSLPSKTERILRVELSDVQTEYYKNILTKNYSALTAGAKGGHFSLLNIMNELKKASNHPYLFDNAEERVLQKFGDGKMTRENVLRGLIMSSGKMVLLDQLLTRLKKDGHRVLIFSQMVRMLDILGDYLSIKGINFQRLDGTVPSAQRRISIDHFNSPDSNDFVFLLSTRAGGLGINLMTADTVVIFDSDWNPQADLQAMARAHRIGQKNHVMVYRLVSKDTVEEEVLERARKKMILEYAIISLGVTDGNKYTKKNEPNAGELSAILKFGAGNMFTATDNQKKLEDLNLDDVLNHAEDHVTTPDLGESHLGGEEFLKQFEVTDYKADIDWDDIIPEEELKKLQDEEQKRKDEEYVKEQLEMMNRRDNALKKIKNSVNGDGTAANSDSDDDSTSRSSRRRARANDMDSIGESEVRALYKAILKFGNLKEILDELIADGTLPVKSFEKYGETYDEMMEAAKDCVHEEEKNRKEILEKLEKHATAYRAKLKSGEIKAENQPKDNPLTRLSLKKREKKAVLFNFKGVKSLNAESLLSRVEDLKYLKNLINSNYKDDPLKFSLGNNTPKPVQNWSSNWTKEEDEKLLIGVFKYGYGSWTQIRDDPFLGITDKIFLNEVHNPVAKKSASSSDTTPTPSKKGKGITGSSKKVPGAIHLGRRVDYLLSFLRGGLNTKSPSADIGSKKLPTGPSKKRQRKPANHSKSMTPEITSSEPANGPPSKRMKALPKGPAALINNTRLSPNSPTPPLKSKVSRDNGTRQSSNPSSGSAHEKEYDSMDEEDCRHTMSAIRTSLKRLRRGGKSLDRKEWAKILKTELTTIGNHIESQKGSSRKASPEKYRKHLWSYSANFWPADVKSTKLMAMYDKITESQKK
# Chain of Protein translocase subunit SecA (Escherichia coli (strain K12)) (P10408 whole entry): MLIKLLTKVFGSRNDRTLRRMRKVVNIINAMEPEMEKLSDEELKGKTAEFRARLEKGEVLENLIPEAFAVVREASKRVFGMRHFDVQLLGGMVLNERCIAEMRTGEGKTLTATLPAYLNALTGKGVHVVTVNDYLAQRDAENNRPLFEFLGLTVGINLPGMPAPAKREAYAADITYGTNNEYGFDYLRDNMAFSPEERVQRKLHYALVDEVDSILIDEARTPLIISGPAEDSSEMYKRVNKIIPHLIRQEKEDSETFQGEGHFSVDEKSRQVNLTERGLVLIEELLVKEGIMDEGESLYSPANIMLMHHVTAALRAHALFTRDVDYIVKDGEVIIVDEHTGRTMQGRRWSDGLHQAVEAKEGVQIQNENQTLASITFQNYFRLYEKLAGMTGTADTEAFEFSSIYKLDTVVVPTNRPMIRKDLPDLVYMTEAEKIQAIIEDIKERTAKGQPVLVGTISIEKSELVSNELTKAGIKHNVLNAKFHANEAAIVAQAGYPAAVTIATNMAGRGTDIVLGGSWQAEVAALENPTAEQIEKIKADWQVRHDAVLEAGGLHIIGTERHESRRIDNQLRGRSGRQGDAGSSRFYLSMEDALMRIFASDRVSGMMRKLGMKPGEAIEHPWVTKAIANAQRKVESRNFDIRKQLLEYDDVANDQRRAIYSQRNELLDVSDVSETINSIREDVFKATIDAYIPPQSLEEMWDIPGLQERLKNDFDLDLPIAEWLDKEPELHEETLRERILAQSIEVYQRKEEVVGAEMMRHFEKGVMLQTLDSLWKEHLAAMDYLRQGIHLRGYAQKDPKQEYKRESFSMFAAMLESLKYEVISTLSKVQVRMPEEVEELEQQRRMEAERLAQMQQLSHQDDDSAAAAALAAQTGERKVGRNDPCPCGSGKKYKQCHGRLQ
SMILES,Percent Effect [1],Percent Effect [2],Percent Effect [3],Percent Effect [4],Percent Effect (Trypanosoma cruzi),Percent Effect [5],Percent Effect [6],Percent Effect (Homo sapiens),Percent Effect [7],Percent Effect [8],Percent Effect [9]
O=C(Nc1ccc(CCN2CCC(O)CC2)cc1)Nc1cccnc1,-1.45%,5.41%,-3.72%,8.33%,-1.54%,-1.91%,18.4%,8.03%,6.88%,4.88%,-3.57%
O=C(NCc1cn2c(n1)CN(CC1CCOCC1)CC2)C1CCC1,-8.08%,-2.7%,4.27%,1.46%,-2.73%,-1.25%,12.9%,5.25%,2.97%,1.22%,-0.655%
Cc1cnn(CCNCC(O)COc2ccc(Cl)cc2)c1 (stereo unspecified),-3.71%,10.1%,0.158%,12.9%,3.12%,0.76%,-1.88%,-3.16%,3.45%,8.86%,-2.04%
O=C(Cc1ccccc1)N1CCC2(CC(=O)N(c3ccsc3)C2)C1 (stereo unspecified),-0.7%,8.11%,-4.26%,-6.07%,3.52%,11.2%,13.8%,-6.08%,14.8%,-28.1%,-3.9%
Cc1ncsc1C(=O)N(C)CCc1ccncc1,-2.19%,2.63%,9.05%,3.98%,-0.564%,0%,-1.84%,16.7%,2.45%,4.88%,5.09%
Cc1ccc2c(c1)CN(C(=O)c1ccccc1F)C(CN(C)C)CO2 (stereo unspecified),-0.708%,12.2%,14.3%,-7.4%,-5.73%,-4.41%,11.7%,0.0165%,1.07%,3.9%,-10%
